Screening results: PubChem BioAssay, National Center for Advancing Translational Sciences (NCATS)
Rows were chosen to be rich in hits. Some 1.6% of all compounds tested hit in one or more screens of this group.
IMPase Li inh: IMPase inhibition in cells with lithium potentiation; CHO-M1 cells, IP1 TR-FRET (IP-One), carbachol + lithium; Potency, µM (series often up to 59.4 µM), inactives show at the top dose activity, negative = IMPase inhibition, usual class: inhibitors; actives 0.35% (n = 210,000); AID 1457;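 further: IP1 builds up when IMPase is blocked and the TR-FRET signal falls; potency means the concentration at half of the fitted maximal effect; plate controls were basal vehicle for no effect and high inhibitor control for full effect; nearly all actives have a fitted effect of over 50% in size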
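CHO cells stably expressing M1 receptor (2000/well) were cultured 16–30 h, then exposed to compounds with a small lithium addition for 30 min at 37C. IP1 was measured by TR-FRET competition; AC50 from Hill fits.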
HTT cytoprotect: protects HTT-Q103 PC12 cells, measured by ATP; PC12 HTT-Q103 induced, cytoprotection, ATP luminescence, 40 h; Potency, µM (titrated, usually from 56.4 µM), without a hit: cytoprotection (ATP increase), most hits filed as activators; actives 0.14% (n = 230,000); AID 1471; further: potency means the concentration at half of the fitted maximal effect; % of control where 0% means no effect; nearly all actives have a fitted effect of over 45% in size
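Huntington model: PC12 line, ecdysone-inducible HTTQ103 exon1–GFP, tebufenozide 100 nM. Test articles in a dose series. Endpoint luminescence from cellular ATP.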
Lamin A splicing: changes lamin A minigene splicing in HeLa cells | HeLa LMNA splicing GFP/RFP minigene ratio, 48 h | Potency, µM (series often up to 46.1 µM), for the others: at the top dose ratio change, negative = inhibition, most hits filed as inhibitors | actives 0.01% (n = 200,000) | AID 1487; active means well fitted inhibition curve with a large enough effect in the signal ratio, with a control signal flat, not every such curve was filed as active; inconclusive means small, poorly fitted or top-dose-only effect, or effect the other way, or a change in a side signal; the % refers to the signal ratio; further: potency means the concentration at half of the fitted maximal effect; on the % scale 0 is the no-effect control and ±100 the full control effect
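S3 HeLa cells stably expressing lamin A-EGFP splicing minigene plus DsRed2, 600 cells/well, 48 h compound exposure at 37C. Laser-scanning cytometry; analysed as GFP (500-530 nm)/RFP (575-640 nm) total intensity ratio; 0.5% DMSO vehicle.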
NPSR antagonist: antagonists of human neuropeptide S receptor cAMP signaling; Q6W5P4; CHO-NPSR cells, cAMP TR-FRET, antagonist mode; Potency, µM (series often up to 38.3 µM), inactives show at the highest dose activity change, negative = inhibition, usual class: inhibitors; actives 1% (n = 220,000); AID 1461; further: potency means the concentration at half of the fitted maximal effect; on the % scale 0 is the no-effect control and ±100 the full control effect; nearly all actives have a fitted effect of over 50% in size
Target sequence (Q6W5P4 whole entry, looked up): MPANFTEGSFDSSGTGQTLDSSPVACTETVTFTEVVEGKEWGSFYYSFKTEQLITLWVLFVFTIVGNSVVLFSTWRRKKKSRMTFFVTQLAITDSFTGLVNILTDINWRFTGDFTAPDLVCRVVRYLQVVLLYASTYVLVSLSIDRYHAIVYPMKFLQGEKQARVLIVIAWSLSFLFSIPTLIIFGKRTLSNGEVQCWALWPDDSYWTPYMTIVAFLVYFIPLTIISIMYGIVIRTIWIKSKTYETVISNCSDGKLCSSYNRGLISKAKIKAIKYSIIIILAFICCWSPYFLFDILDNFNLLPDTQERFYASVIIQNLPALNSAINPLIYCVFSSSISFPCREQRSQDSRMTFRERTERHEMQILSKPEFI
IMPase inh: cell-permeable inhibitors of inositol monophosphatase (IMPase). P97697. CHO-M1 cells, IP1 accumulation, HTRF TR-FRET ratio. inhibition (IP1 accumulation), % at 46.1 µM. 120,000 tested, under 10 active; active means well fitted curve in the direction sought with a large enough effect in the signal ratio, not every such curve was filed as active; inconclusive means small, poorly fitted or top-dose-only effect, or a change in a side signal; inactive means no such curve, though single readings can be large or run the other way; the % refers to the signal ratio;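 further: cells stimulated with carbachol in lithium chloride buffer; plate controls were DMSO basal wells for no effect and reference inhibitor wells for full effect; higher means more IMPase inhibition seen as more IP1 and lower FRET ratio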
Target sequence (P97697 whole entry, looked up): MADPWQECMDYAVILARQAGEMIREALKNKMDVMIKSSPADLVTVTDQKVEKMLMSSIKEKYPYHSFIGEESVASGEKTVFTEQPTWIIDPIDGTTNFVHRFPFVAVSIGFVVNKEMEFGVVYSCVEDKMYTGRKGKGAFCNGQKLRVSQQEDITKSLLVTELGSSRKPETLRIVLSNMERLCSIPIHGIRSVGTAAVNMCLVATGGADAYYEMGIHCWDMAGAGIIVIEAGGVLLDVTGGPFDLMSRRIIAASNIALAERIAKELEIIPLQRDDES
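Seeded CHO-M1 cells were dosed with compound at up to 46 uM, stimulated with carbachol for 30 min, then lysed in IP-One detection reagents. Higher IP1 lowers the TR-FRET signal.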
HttQ103 aggreg: inhibitors of mutant huntingtin aggregate formation in PC12 cells. PC12 HttQ103-GFP aggregates, Acumen cytometry, 40 h. Potency, µM (top dose mostly 46.1 µM), for inactives: top-dose activity change, negative = inhibition, actives largely listed as inhibitors. actives 1.1% (n = 220,000). AID 1688; further: potency means the concentration at half of the fitted maximal effect; on the % scale 0 is the no-effect control and ±100 the full control effect; nearly all actives have a fitted effect of over 60% in size
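Using laser scanning cytometry, GFP-positive aggregates were counted after lysis of PC12 cells induced with 100 nM tebufenozide to express HTT exon 1 Q103–GFP. Compounds were tested in titration.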
Active calls of the source: *; ? = inconclusive; · = no result given; ! = not confirmed by another sample; [ ] = another dose, or the depositor's remark. Unless noted, the call rests on the fitted dose curve; in most records, active means well fitted curve in the direction sought with a large enough effect; inconclusive means small, poorly fitted or top-dose-only effect, or another doubt; inactive means no such curve, though single readings can be large; an effect the other way counts as inactive or inconclusive.

SMILES	IMPase Li inh	HTT cytoprotect	Lamin A splicing	NPSR antagonist	IMPase inh	HttQ103 aggreg
CN1CCN(c2ncc3nc(-c4cc(F)cc(F)c4)c(=O)n(CCC#N)c3n2)CC1	15%	-3%	-3%	·	·	·
CCOc1ccc(S(=O)(=O)N(C(=O)c2ccco2)c2cc3sc(=O)oc3c3ccccc23)cc1	13%	0.89µM*	-1%	-27%	·	0%
COc1ccc(Oc2ncc3nc(-c4ccc(OC)cc4)c(=O)n(CCC#N)c3n2)cc1	-29%	-7%	·	·	·	·
COC(=O)CS(=O)(=O)c1nnc([C@H](Cc2ccccc2)NC(=O)OC(C)(C)C)o1	58%[38.3 µM]	8%[10 µM]	?	7.9µM*	20	?
N[C@@H](Cc1cc(CP(=O)(O)O)cc(-c2ccccc2Cl)c1)C(=O)O	6%	32µM*	·	·	-1	·
O=C(O)c1cc(Cl)cc(Cc2cc(Cl)cc(C(=O)O)c2O)c1O	-2%	-12%[10 µM]	·	·	·	·
Cc1cc(NC(=O)CSc2ccc(-c3nc4cc(C)c(C)cc4[nH]3)cn2)no1	11µM*	16%	3%	?	3	13%
Cc1ccc(C(=O)C(c2ccccc2)N2Cc3ccccc3C2=N)cc1 (stereo not given)	7%	20%[10 µM]	?	?	·	16µM*
COc1cccc(C2C(C(=O)c3cc4cccc(OC)c4o3)=C(O)C(=O)N2c2cc(C)on2)c1OC (stereo not given)	10µM*	-10%[0.074 µM]	17%	6.3µM*	?	-4%
CC1(C)Cc2c(C#N)c(N3CCN(C(=O)c4ccco4)CC3)nc(-c3ccco3)c2CS1	-2%	25%[10 µM]	0%	10µM*	-1	24%
Cc1sc2ncn(CCn3cnc4sc(C)c(C)c4c3=O)c(=O)c2c1C	10%[38.3 µM]	6%	?	-9%[46.1 µM]	4	0.45µM*
Cc1ccc(O)c(N=CC2=C(O)c3ccccc3C2=O)c1	10µM*	-15%	?	?	?	-29%
COc1ccc(-c2nc(C(=O)N3CCN(C)CC3)sc2-c2ccc(OC)cc2)cc1	6%	5%	·	·	4	·
N#Cc1ccc(CS(=O)(=O)c2nnnn2-c2ccccc2)cc1	13%	?	·	·	·	·
S=C(NC1CCCCC1)N1CCc2ccccc2C1	2%	·	?	-15%	·	7.1µM*
N#Cc1nc(-c2ccc(OCc3ccccc3)cc2)oc1NCc1cccnc1	16%[38.3 µM]	-68%[0.074 µM]	?	2%[46.1 µM]	15	13µM*
Cn1nc(C(F)(F)F)c(/C=N/OC(=O)c2ccccc2)c1Cl	4%[38.3 µM]	32%	4%	-4%[46.1 µM]	1	-3%
O=C(c1ccccc1)c1c2c(cc3sc4ccccc4[n+]13)-c1cccc3cccc-2c13	30%	·	?	10µM*	·	7.9µM*
CC1CCN(CC(=O)NCc2ccccc2)CC1	22%[38.3 µM]	-5%[0.074 µM]	13%	1%[46.1 µM]	-2	2.5µM*
COc1ccc(C2C=C(c3ccc(Br)cc3)Nc3nc(N4C(=O)CCC4=O)nn32)cc1 (stereo not given)	1%[38.3 µM]	-23%	7%	-11%[46.1 µM]	-11	-6%
O=C(c1ccc(S(=O)(=O)Cc2cc(F)ccc2F)c([N+](=O)[O-])c1)N1CCCC1	-12%	-81%	·	3%	·	16µM*
Cc1cccc(N2C(=O)CC(Sc3nnc(C)s3)C2=O)c1 (stereo not given)	1%	-4%[10 µM]	-14%	11%	13	14µM*
COc1ccccc1N1CCN(CCCNc2cc(=O)n(C)c(=O)n2C)CC1	11%	32µM*!	?	-4%[46.1 µM]	8	24%
O=C(CCSc1nnc2scc(-c3ccccc3)n12)NCc1ccc2c(c1)OCO2	36%[38.3 µM]	13%[0.074 µM]	5%	-23%[46.1 µM]	-11	-7%
Cc1ccccc1/C=C\C1=NCCN1	·	16%[1.9 µM]	·	·	14	·
SMILES	IMPase Li inh	HTT cytoprotect	Lamin A splicing	NPSR antagonist	IMPase inh	HttQ103 aggreg
CNC(=S)N/N=C1\C(=O)c2cccc3cccc1c23	22%[38.3 µM]	-21%	?	3.2µM*	7	?
O=C(NCc1ccco1)c1ccccc1NS(=O)(=O)c1ccc(Br)s1	-3%[38.3 µM]	-53%	4%	5%[46.1 µM]	6	18µM*
c1ccc(-c2cc(-c3ccc(N4CCOCC4)cc3)nc3ccccc23)cc1	-9%	19%[10 µM]	-22%	-14%	·	11%
Cc1sc2ncn(CCC(=O)O)c(=O)c2c1C	6%[38.3 µM]	3%	3%	-7%[46.1 µM]	-8	-1%[9.22 µM]
CC(C)COCc1ccc(O)c2ncccc12	·	-153%	·	38%	·	10µM*
Cc1[nH]c2ccccc2c1/C=N/NC(=O)C1CC1(c1ccccc1)c1ccccc1 (stereo not given)	15%	8%[10 µM]	?	-38%	·	13µM*
C[C@@H]1C(=O)O[C@@H]2C[C@@]34[C@H]5C[C@@H](C(C)(C)C)[C@@]36[C@@H](OC(=O)[C@@H]6O)O[C@]4(C(=O)O5)[C@@]12O	·	1%	·	·	·	·
CCN(CC)c1ncnc2scc(C3COc4ccccc4O3)c12 (stereo not given)	21%	21%[10 µM]	-22%	0%[46.1 µM]	?	?
Nc1ccc(CCNc2ncnc3c2ncn3[C@@H]2O[C@@H](CO)[C@H](O)[C@@H]2O)cc1	·	7%[1.9 µM]	·	·	-6	·
CC1=NN(c2ccc([N+](=O)[O-])cc2)C(=O)C1[N+](=O)[O-] (stereo not given)	15%	-149%	·	·	·	·
Cc1cccc(-n2ncc3c(NCCN4CCOCC4)ncnc32)c1	10µM*	-28%	-7%	?	?	2%
O=C(CCCN1CCN2CCCC2C1)c1ccc(F)cc1 (stereo not given)	·	?	·	·	·	-5%
Nc1cccc(C(F)(F)F)c1	-16%	-10%	·	·	·	·
